The list is not random: actives were taken first. Their share in the collection is about 2.2%.
TDP-43 yeast inh: qHTS of TDP-43 Inhibitors. TDP-43 expressing yeast growth rescue, BacTiter-Glo, 24 h. Potency, µM (top dose mostly 46.1 µM), inactives show top-dose growth rescue (activation), hits mostly activators. 410,000 tested, 1.8% active; also: % of control where 0% means no effect; nearly all actives have a fitted effect of over 50% in size
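Yeast expressing TDP-43 (pregrown in raffinose, seeded at OD600=0.02 in galactose medium) exposed to compounds 24 hr at 30 deg C. Growth read by BacTiter-Glo luminescence; rescue of toxicity appears as increased signal.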
FUS yeast rescue: qHTS for Suppressors of FUS Proteinopathy: Primary screen using FUS-linked yeast assay; Potency, µM (titrated, usually from 76.6 µM), usual class: activators; 390,000 tested, 0.24% active; AID 1347120, 2019; S. cerevisiae FUS-expressing, growth rescue, OD600, 24 h;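 also: plate controls were DMSO vehicle for no effect and reference control for full effect; nearly all actives have a fitted effect of over 55% in size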
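Yeast FUS proteinopathy model; galactose-induced FUS (2%), starting OD 0.005. Cpds in dilution series, 24hr, 30C, 99% humidity. Abs 600 nm growth. Pos ctrl CP55940 (top 92uM final); neg ctrl DMSO.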
Mito fusion act: qHTS Assay for Small Molecule Inhibitors of Mitochondrial Division or Activators of Mitochondrial Fusion; S. cerevisiae fusion-defective mutant growth rescue, CellTiterGlo 48 h; 320,000 tested, 0.23% active; Potency, µM (doses to about 46.1 µM), for the others: at the highest dose growth rescue (activation), hits mostly activators; also: % of control where 0% means no effect; nearly all actives have a fitted effect of over 45% in size
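S. cerevisiae fusion-defective temperature-sensitive mutants (e.g. fzo1-1, mgm1-5) grown 48 h at 37C in YPEG (ethanol/glycerol non-fermentable) medium with 23 nl compound per well; growth rescue read as CellTiterGlo luminescence.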
Abeta yeast res: qHTS for compounds that reverse cellular toxicity of Amyloid beta (A-beta) peptide in yeast: Primary Screen | yeast expressing A-beta42, growth rescue, OD600, 48 h; response scale: 0% DMSO, 100% iron-clioquinol control | Potency, µM (series often up to 46.1 µM), actives largely listed as activators | 410,000 tested, 0.063% active; also: nearly all actives have a fitted effect of over 55% in size
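Yeast growth medium received pinned compounds, then yeast cells expressing toxic A-beta were added; plates incubated at 30 C for 48 hr. Growth read as absorbance at 600 nm, normalized to DMSO and equimolar FeCl3 plus clioquinol controls.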
aSyn yeast inh: qHTS of alpha-syn Inhibitors | 370,000 tested, 0.14% active | Potency, µM (doses to about 46.1 µM), without a hit: top-dose growth rescue (activation), actives largely listed as activators | AID 652106, 2013 | Yeast expressing alpha-synuclein, growth rescue, BacTiter-Glo, 24 h; also: % of control where 0% means no effect; nearly all actives have a fitted effect of over 65% in size
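Rescue of yeast growth: cells expressing toxic alpha-synuclein, induced in galactose at OD600 0.02, incubated with compound 24 h at 30 C. ATP luminescence quantified growth; inhibitors of toxicity appear as activators.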
The depositor's hits bear a star; [ ] = another dose, or the depositor's remark. Calls follow the shape of the dose curve; as a rule, active = well fitted curve in the direction sought with a large enough effect; inconclusive = small, poorly fitted or top-dose-only effect, or another doubt; inactive = no such curve, though single readings can be large; an effect the other way counts as inactive or inconclusive. Potency is read from the fitted curve at half-maximal effect.

CC(=O)c1cccc(Nc2nc(-c3sc(N)nc3C)cs2)c1 was read as TDP-43 yeast inh 23.5%, FUS yeast rescue inactive, Mito fusion act 1.1%, Abeta yeast res inactive and aSyn yeast inh -11.1%.
Screening Cc1ccc(S(=O)(=O)c2c(Nc3cc(F)ccc3F)sc(C(=O)c3ccc(F)cc3)c2N)cc1 returned TDP-43 yeast inh 16.5%, FUS yeast rescue inactive and Abeta yeast res inactive.
CC1(C)SC2c3ccccc3C(=O)N2[C@@H]1C(=O)NC1CC1 (stereo partly specified) was read as TDP-43 yeast inh 1.26µM*, FUS yeast rescue inactive, Mito fusion act 18.0%, Abeta yeast res inactive and aSyn yeast inh -4.6%.
Screening CC(=O)c1cnn(-c2ccccc2)c1C returned TDP-43 yeast inh -4.1%, FUS yeast rescue inactive, Mito fusion act -2.6%, Abeta yeast res inactive and aSyn yeast inh -10.3%.
For O=C(Nc1nc2ccsc2c(=O)s1)c1ccco1 the results were TDP-43 yeast inh 4.6%, FUS yeast rescue inactive, Mito fusion act 0.2%, Abeta yeast res inactive and aSyn yeast inh -10.1%.
Screening Cc1ccc(C)n1-c1ccc(C(=O)N2CCOCC2)cc1 returned TDP-43 yeast inh -19.9%, FUS yeast rescue 35.5µM*, Mito fusion act 0.3%, Abeta yeast res inactive and aSyn yeast inh -0.7%.
Screening CC(=O)N1CCc2c(sc3c2c(=O)n(-c2ccccc2)c(=O)n3Cc2cccc(C(F)(F)F)c2)C1 returned TDP-43 yeast inh 2.6%, FUS yeast rescue inactive and Abeta yeast res inactive.
Screening O=C1C=C(c2cccc(Cl)c2O)C[C@@H](c2ccc(Cl)cc2)C1 returned TDP-43 yeast inh 3.16µM*, FUS yeast rescue inconclusive, Mito fusion act 12.6µM*, Abeta yeast res inactive and aSyn yeast inh -15.1%.
Screening CC(C)(C)Nc1nc(Cl)nc(Nc2ccccc2)n1 returned TDP-43 yeast inh 28.2µM*, FUS yeast rescue inactive, Mito fusion act -1.2%, Abeta yeast res inactive and aSyn yeast inh 0.5%.
Nc1ccc2oc(=O)c3ccccc3c2c1 was read as TDP-43 yeast inh 12.6µM*, Mito fusion act -9.4%, Abeta yeast res inactive and aSyn yeast inh 19.5%.
For COc1ccccc1/C=N/NC(=O)c1cccc(OC(F)(F)C(F)F)c1 the results were TDP-43 yeast inh -0.6%, Mito fusion act 0.4%, Abeta yeast res inactive and aSyn yeast inh -14.6%.
For O=c1[nH]cc(C#Cc2ccccc2)c2ncncc12 the results were aSyn yeast inh -1.4%.
C=CCn1c(N)c(C(=O)Nc2cccc(C)c2)c2nc3ccccc3nc21 was read as TDP-43 yeast inh 25.1µM*, FUS yeast rescue inactive, Mito fusion act -7.9%, Abeta yeast res inactive and aSyn yeast inh 7.8%.
`O=C(Nc1ccc(Br)cc1)C1CC(c2c(F)cccc2Cl)=NO1` (stereo unspecified) gave TDP-43 yeast inh 11.2µM*, FUS yeast rescue inactive, Mito fusion act -4.1%, Abeta yeast res inactive and aSyn yeast inh 7.3%.
`CCOCc1nnc(NC(=O)c2cc(Cl)ccc2OC)s1` gave TDP-43 yeast inh 12.6µM*, FUS yeast rescue inactive, Mito fusion act 5.8%, Abeta yeast res inactive and aSyn yeast inh 11.4%.
Screening CCCCC(=O)N1CCC(NS(=O)(=O)c2ccc3c(c2)CCN3C(C)=O)CC1 returned FUS yeast rescue inactive.
For CC1CC1C(=O)OCC(=O)NC(=O)NC12CC3CC(CC(C3)C1)C2 (stereo unspecified) the results were TDP-43 yeast inh -1.0%, FUS yeast rescue inactive, Mito fusion act -2.2%, Abeta yeast res 8.91µM* and aSyn yeast inh 8.2%.
Screening c1ccc(OCc2nnnn2-c2ccccc2)cc1 returned TDP-43 yeast inh 13.5%, FUS yeast rescue inactive, Mito fusion act -6.6%, Abeta yeast res inactive and aSyn yeast inh -6.8%.

Bioassay records from PubChem.
